From PubChem BioAssay
DRD3 antagonist = qHTS of D3 Dopamine Receptor Antagonist: qHTS; 360,000 compounds, 2.5% hits; max response, negative = inhibition, %; D3R cells, DiscoveRx beta-arrestin luminescence, antagonist mode; active compounds read low; AID 652054, 2013; D(3) dopamine receptor (Homo sapiens), P35462; in the data active means max response below about -50%; inconclusive means no clear call, values can overlap the other calls; further: on the % scale 0 is the no-effect control and ±100 the full control effect
Target sequence (P35462 whole entry, looked up): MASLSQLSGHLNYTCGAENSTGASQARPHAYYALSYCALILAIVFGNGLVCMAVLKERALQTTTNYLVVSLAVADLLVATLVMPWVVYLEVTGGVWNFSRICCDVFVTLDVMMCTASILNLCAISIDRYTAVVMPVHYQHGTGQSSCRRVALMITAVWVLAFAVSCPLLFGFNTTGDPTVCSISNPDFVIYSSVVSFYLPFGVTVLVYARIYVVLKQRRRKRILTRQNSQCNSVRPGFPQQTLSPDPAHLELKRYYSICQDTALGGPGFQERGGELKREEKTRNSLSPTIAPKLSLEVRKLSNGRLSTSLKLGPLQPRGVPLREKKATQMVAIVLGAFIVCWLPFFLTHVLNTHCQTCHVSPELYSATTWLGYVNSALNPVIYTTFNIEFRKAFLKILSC
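Cells plated overnight at 1500 cells/well, then exposed to library compounds with dopamine controls for 90 minutes at 37 degrees C. DiscoveRx reagent added for 30–60 minutes at room temperature; luminescence read, quantitative HTS format.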
D3 ag = qHTS of D3 Dopamine Receptor Agonist: qHTS; max activation, %; D3R DiscoveRx beta-arrestin cells, luminescence, 90 min; 410,000 compounds, 0.58% hits; in the data active means max activation above about 30%; further: 0% is about no effect
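Agonist-mode cell screen: cells plated at 1500/well and incubated overnight at 37 °C, then exposed to library compounds for 90 min at 37 °C. Detection reagent was added for 30–60 min at room temperature, and luminescence was read.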
Nrf2 activator = qHTS of Nrf2 Activators; AREc32 ARE-luciferase reporter (MCF7-derived line), luminescence, 24 h; Potency, µM (series often up to 46.1 µM), for inactives: at the top dose activation, usual class: activators; 410,000 compounds, 0.31% hits; AID 624171, 2012; further: potency means the concentration at half of the fitted maximal effect; % of control where 0% means no effect; nearly all actives have a fitted effect of over 65% in size
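AREc32 cells carrying an ARE-driven firefly luciferase, 1000 cells/well in OPTI-MEM with 5% FBS, dosed after overnight attachment and incubated 24 hr at 37 deg C. Steady-Glo luminescence read after 30 min at RT.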
Glioma ERSR ind = qHTS for Inducers of the Endoplasmic Reticulum Stress Response (ERSR) in Human Glioma: qHTS; 420,000 compounds, 0.02% hits; Potency, µM, without a hit: at the top dose activation, usual class: activators; AID 602332, 2012; U87-MG GRP78 promoter luciferase reporter, 16 h; further: potency means the concentration at half of the fitted maximal effect; series mostly up to about 76 µM; % of control where 0% means no effect; nearly all actives have a fitted effect of over 35% in size
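ERSR induction read as luciferase luminescence (Bright-Glo, 10 min at room temperature) in stably transfected human U87-MG glioma cells exposed to compounds for 16 h, using GRP78 as sensor.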
* marks the source's active call; other numbers are inactive results; [ ] = another dose, or the depositor's remark. Compounds with a hit are over-represented: about 3% of the library has one in this group of screens. Unless noted, the call rests on the fitted dose curve; in most records, active means well fitted curve in the direction sought with a large enough effect; inconclusive means small, poorly fitted or top-dose-only effect, or another doubt; inactive means no such curve, though single readings can be large; an effect the other way counts as inactive or inconclusive.

`CCOc1cc(S(=O)(=O)N(Cc2ccccc2)Cc2ccccc2)c(OCC)cc1-n1cnnn1` gave DRD3 antagonist -62.5*, D3 ag -3.0, Nrf2 activator -0.1% and Glioma ERSR ind -1.5%.
`COC(=O)c1ccc(C2c3[nH]c4ccccc4c3C[C@H]3C(=O)N(C4CCN(Cc5ccccc5)CC4)CC(=O)N23)cc1` (some centres undefined) gave DRD3 antagonist -61.2*, D3 ag -21.5, Nrf2 activator 2.5% and Glioma ERSR ind -2.8%.
Screening COc1cc(O)c(C(CCN2CCN(c3ccccc3)CC2)c2ccc(N(C)C)cc2)c(OC)c1 (centres undefined) returned DRD3 antagonist 0.0, D3 ag -67.3, Nrf2 activator 7.3% and Glioma ERSR ind -3.4%.
COc1ccc(C(CCN2CCN(c3ccccc3)CC2)c2c(O)cc(OC)cc2OC)cc1 (centres undefined) was read as DRD3 antagonist -112.2*, D3 ag -64.7, Nrf2 activator 6.1% and Glioma ERSR ind 6.3%.
For O=[N+]([O-])c1ccc(/C=N/NC(=S)Nc2ccccc2F)o1 the results were DRD3 antagonist inconclusive, D3 ag 5.7, Nrf2 activator 10.8% and Glioma ERSR ind -1.9%.
CC(C)C(NC(=O)c1ccoc1)c1nnc2n1CCN(C(=O)/C=C/c1ccc(F)cc1)CC2 (centres undefined) was read as Glioma ERSR ind -7.0%.
Screening O=C(CCN1CCN(c2ccccc2F)CC1)Nc1ccc(F)cc1 returned DRD3 antagonist -73.0*, D3 ag 25.9, Nrf2 activator -0.5% and Glioma ERSR ind 0.9%.
Screening c1ccc(-c2nnc(CN3CCN(c4ccccn4)CC3)o2)cc1 returned D3 ag 97.8*, Nrf2 activator 0.5% and Glioma ERSR ind -1.6%.
For Clc1ccc2scc(CN3CCCCC3)c2c1 the results were DRD3 antagonist -87.7*, D3 ag -57.8, Nrf2 activator 0.0% and Glioma ERSR ind -4.0%.
OCC1(Cc2ccccc2)CCCN(Cc2c[nH]c3ccccc23)C1 (centres undefined) was read as DRD3 antagonist -56.6*, D3 ag -30.0, Nrf2 activator 1.5% and Glioma ERSR ind -3.9%.
Screening O=C(CN1C(=O)C2CCCCN2c2ccc(C(=O)N3CCCC3)cc21)NCc1ccccc1F (centres undefined) returned D3 ag 1.9, Nrf2 activator -0.4% and Glioma ERSR ind -0.9%.
COc1ccc(C(=O)Nc2cccc(NC(=O)c3cccs3)c2)cc1 was read as DRD3 antagonist 7.8, D3 ag -5.2, Nrf2 activator 4.1% and Glioma ERSR ind 2.6%.
`Cc1ccc(N(CC(=O)Nc2ccc(Cl)cc2)S(=O)(=O)c2cccc3nonc23)cc1` gave D3 ag 2.3, Nrf2 activator 4.2% and Glioma ERSR ind -1.3%.
`COc1ccc2[nH]c3c(c2c1)CCN1C(=O)C(CC(=O)NCCCn2ccnc2)C[C@H](C(=O)N(C(C)C)C(C)C)[C@@]31C` (some centres undefined) gave DRD3 antagonist 4.6, D3 ag 51.1*, Nrf2 activator 0.4% and Glioma ERSR ind -2.2%.
Screening O=C1C2C3C=CC(C3)C2C(=O)N1c1n[nH]c(-c2ccccc2)n1 (centres undefined) returned DRD3 antagonist -3.8, D3 ag 33.8*, Nrf2 activator 0.3% and Glioma ERSR ind -1.0%.
COc1ccccc1CNCC(=O)Nc1cc(S(=O)(=O)N2CCOCC2)ccc1Cl was read as DRD3 antagonist -8.3, D3 ag 13.1, Nrf2 activator 0.1% and Glioma ERSR ind -3.9%.
Cc1ncc2c(c1CNC(=O)c1ccc3c(c1)OCO3)CCN(C(=O)c1noc3c1CCCC3)C2 was read as Glioma ERSR ind -3.5%.
Screening Nc1ccc(/C=C/c2ccnc3ccccc23)cc1[N+](=O)[O-] returned Glioma ERSR ind -1.0%.
Screening Cc1cnc(SCC2CCCO2)nc1C1CCCN(Cc2cc3c(cc2Cl)OCO3)C1 (centres undefined) returned Glioma ERSR ind -4.8%.
For O=C(N/N=C/c1cc([N+](=O)[O-])ccc1O)C1CC1 the results were DRD3 antagonist -86.2*, D3 ag -27.2, Nrf2 activator 8.3% and Glioma ERSR ind -2.8%.
Screening Cc1c(N)nc(C(CC(N)=O)NCC(N)C(N)=O)nc1C(=O)NC(C(=O)NC(C)C(O)C(C)C(=O)NC(C(=O)NCCc1nc(-c2nc(C(=O)NCCCN[C@@H](C)c3ccccc3)cs2)cs1)C(C)O)C(O[C@@H]1O[C@@H](CO)[C@@H](O)[C@H](O)[C@@H]1O[C@H]1O[C@H](CO)[C@@H](O)[C@H](OC(N)=O)[C@@H]1O)c1cnc[nH]1 (some centres undefined) returned D3 ag 5.6.
